{"source": "the OligoGym collection", "data": [{"molecular_target": "ZNF708", "experiment": "pooled miR-30 sensor sort-seq; sequence = guide strand", "conditions": "shRNA", "values": [{"sequence": "TTGAAAATACACTAAAAGCTTT", "sensor-assay potency score (higher = more potent)": -0.61}, {"sequence": "TCTGATATCCACATTTTCCATA", "sensor-assay potency score (higher = more potent)": -1.12}, {"sequence": "TATCTTATGATTCGTAAGGTTT", "sensor-assay potency score (higher = more potent)": -1.04}, {"sequence": "TTTTCTAGTAAGAATTATCTTA", "sensor-assay potency score (higher = more potent)": -0.389}, {"sequence": "TTATCTTATGATTCGTAAGGTT", "sensor-assay potency score (higher = more potent)": -0.564}]}, {"molecular_target": "ZNF718", "experiment": "pooled miR-30 sensor sort-seq; sequence = guide strand", "conditions": "shRNA", "values": [{"sequence": "TAATTCTATTATAACCACCTTT", "sensor-assay potency score (higher = more potent)": -0.203}, {"sequence": "TTAAATTCTCATGTCCACGTTT", "sensor-assay potency score (higher = more potent)": -0.266}, {"sequence": "ATATCTTATCTTATCTTTGTTT", "sensor-assay potency score (higher = more potent)": -0.436}, {"sequence": "TATCTTATCTTATCTTTGTTTG", "sensor-assay potency score (higher = more potent)": -1.2}, {"sequence": "TTTATCTACAGTGTGAATTTTC", "sensor-assay potency score (higher = more potent)": -0.972}, {"sequence": "TCTATTATAACCACCTTTCTGC", "sensor-assay potency score (higher = more potent)": -0.0639}, {"sequence": "ATTTGTAGTATTTTTGTGCAGA", "sensor-assay potency score (higher = more potent)": -0.171}, {"sequence": "TTATGTGTCGTAAGAGTTGTGG", "sensor-assay potency score (higher = more potent)": 0.343}, {"sequence": "TTTTGTGTTGAGTTAGGCGTGA", "sensor-assay potency score (higher = more potent)": 0.0879}, {"sequence": "TTATGTTTAGCAAAGTCTGAGG", "sensor-assay potency score (higher = more potent)": -0.614}]}]}
